Laboratory results reported in PubChem BioAssay (Tox21).
“And” between values parts separate entries of the source, which are not always exact repeats. Identical values can stand only once. Inconclusive results are not listed. A call without a number means that no potency is given here. The source made the active and inactive calls. Unless noted, calls come from the whole dose curve; as a rule, active = well fitted curve in the direction sought with a large enough effect in the repeat runs; inconclusive = weak or mixed curves; inactive = no such curve, though single readings can be large; an effect the other way counts as inactive or inconclusive.

Assays:
[1] = A CellTox Green Cytotoxicity Assay to monitor cytotoxicity in HEK293 cells - 32 hour (AID 1224881); note: nearly all actives have a fitted effect of over 40% in size; note: potency is the fitted concentration of half-maximal effect
Method in brief: (§1)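 Dead-cell fluorescence measured kinetically: asymmetric cyanine dye, HEK293, 600 cells/well, 5 h settle, 23 nL cpd/DMSO, 37 C, reads 0–40 h every 8 h.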

[2] = A CellTox Green Cytotoxicity Assay to monitor cytotoxicity in HepG2 cells - 0 hour (AID 1224882); note: nearly all actives have a fitted effect of over 35% in size
Method in brief: (§2)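 First, HepG2 cells (600/well) mixed with reagent were plated; second, after 5 h at 37 C they received compounds via pintool; third, fluorescence was measured at 0 h through 40 h at 8 h intervals.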

[3] = A CellTox Green Cytotoxicity Assay to monitor cytotoxicity in HepG2 cells - 32 hour (AID 1224883); note: nearly all actives have a fitted effect of over 50% in size; note: potency is the fitted concentration of half-maximal effect
Method in brief: as §2

[4] = A CellTox Green Cytotoxicity Assay to monitor cytotoxicity in HEK293 cells - 8 hour (AID 1224884); note: nearly all actives have a fitted effect of over 35% in size; note: potency is the fitted concentration of half-maximal effect
Method in brief: as §1

[5] = qHTS RealTime-Glo MT Cell Viability Assay in HepG2 cells - 16 hour (AID 1224885); note: nearly all actives have a fitted effect of over 50% in size; note: potency is the fitted concentration of half-maximal effect
Method in brief: (§3)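 qHTS, HepG2, 600 cells/well, RealTime-Glo (NanoLuc + prosubstrate) added with cells; 5 h preincubation; DMSO compound addition; 37 C; luminescence at 0/8/16/24/32/40 h.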

[6] = qHTS RealTime-Glo MT Cell Viability Assay in HEK293 cells - 24 hour (AID 1224886); note: nearly all actives have a fitted effect of over 50% in size; note: potency is the fitted concentration of half-maximal effect
Method in brief: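 Assay medium contained NanoLuc luciferase plus cell-permeant prosubstrate, added with HEK293 cells at 600 cells/well. After 5 h at 37 C/5% CO2 compounds were added; plates stayed at 37 C for 40 h with serial luminescence reads.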

[7] = qHTS RealTime-Glo MT Cell Viability Assay in HEK293 cells - 8 hour (AID 1224887); note: top concentration of the series differs between compounds; nearly all actives have a fitted effect of over 50% in size
Method in brief: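 600 HEK293 cells per well, dispensed already mixed with RealTime-Glo MT reagents. Compound dosing came 5 h later. The same wells were read for luminescence at 0, 8, 16, 24, 32 and 40 h of exposure at 37 C.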

[8] = A CellTox Green Cytotoxicity Assay to monitor cytotoxicity in HepG2 cells - 8 hour (AID 1224890); note: nearly all actives have a fitted effect of over 45% in size; note: potency is the fitted concentration of half-maximal effect
Method in brief: as §2

[9] = qHTS assay to identify small molecule antagonists of the estrogen receptor alpha (ER-alpha) signaling pathway using the BG1 cell line in the presence of 0.1 nM 17-beta-estradiol - cell viability counter screen (AID 1259241); note: nearly all actives have a fitted effect of over 40% in size; note: potency is the fitted concentration of half-maximal effect
Method in brief: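 CellTiter-Fluor read (30 min, 37C) on ER-alpha/ERE-luc VM7Luc4E2 cells; 22 hr compound treatment; agonist 0.1 nM E2 final; same-well multiplex.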

[10] = qHTS assay to identify small molecule antagonists of the androgen receptor (AR) signaling pathway using the MDA cell line in the presence of 0.5 nM R1881 - cell viability counter screen (AID 1259242); note: nearly all actives have a fitted effect of over 45% in size; note: potency is the fitted concentration of half-maximal effect
Method in brief: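 qHTS format. MDA-kb2 (MMTV-luc, AR/GR responsive) + cpd + 0.5 nM R1881 final, 16 hr 37C/0% CO2 → CellTiter-Fluor 30 min → fluorescence intensity.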

[11] = target: Estrogen receptor (Homo sapiens) (UniProt P03372); test: qHTS assay to identify small molecule antagonists of the estrogen receptor alpha (ER-alpha) signaling pathway using the BG1 cell line in the presence of 0.1 nM 17-beta-estradiol (AID 1259244); note: nearly all actives have a fitted effect of over 50% in size; note: potency is the fitted concentration of half-maximal effect
Sequence of Estrogen receptor (Homo sapiens) (P03372 whole entry, looked up): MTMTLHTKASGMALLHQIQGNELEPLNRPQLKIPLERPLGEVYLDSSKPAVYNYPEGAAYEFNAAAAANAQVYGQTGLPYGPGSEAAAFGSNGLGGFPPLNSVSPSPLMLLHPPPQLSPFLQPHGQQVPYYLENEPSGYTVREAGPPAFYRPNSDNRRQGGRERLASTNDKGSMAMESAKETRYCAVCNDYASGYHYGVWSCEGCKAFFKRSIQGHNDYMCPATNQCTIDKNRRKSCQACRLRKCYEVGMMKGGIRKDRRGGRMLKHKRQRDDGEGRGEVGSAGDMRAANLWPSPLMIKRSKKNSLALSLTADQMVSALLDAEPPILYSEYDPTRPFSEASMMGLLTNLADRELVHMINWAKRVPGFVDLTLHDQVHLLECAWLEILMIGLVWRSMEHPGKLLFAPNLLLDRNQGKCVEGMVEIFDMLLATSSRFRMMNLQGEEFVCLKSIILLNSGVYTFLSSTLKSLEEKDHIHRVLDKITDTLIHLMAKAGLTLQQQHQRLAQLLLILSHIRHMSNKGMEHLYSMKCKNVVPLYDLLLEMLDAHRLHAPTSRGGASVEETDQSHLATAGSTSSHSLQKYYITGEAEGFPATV
Method in brief: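 Reporter is a stably transfected luciferase under four estrogen responsive elements in VM7Luc4E2 cells expressing native full-length ER-alpha; inhibition of 0.1 nM (final) 17beta-estradiol-driven signal over 22 h is read by luminescence.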

[12] = qHTS assay to identify small molecule phospholipidosis (PLD) inducers (AID 1259344; active = well fitted curve in the direction sought with a large enough effect; an effect the other way counts as inactive or inconclusive; note: potency is the fitted concentration of half-maximal effect)
Method in brief: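 Accumulated phospholipid, stained red by LipidTOX during 24 h compound treatment of HepG2 cells at 37 C, is quantified from images as pit number and intensity, normalised per cell using Hoechst-stained nuclei.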

[13] = qHTS assay to identify small molecule HDAC inhibitors (AID 1259364); note: potency is the fitted concentration of half-maximal effect;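 note: wild-type HCT-116 cells with endogenous class I/II HDAC activity; nearly all actives have a fitted effect of over 45% in size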
Method in brief: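 Quantitative high-throughput format: overnight-seeded HCT-116 cells got compounds for 2 hr at 37C; HDAC-Glo I/II reagent added, 30 min RT, luminescence measured.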

[14] = qHTS assay to identify small molecule agonists of the sonic hedgehog signaling (Shh) pathway - cell viability counter screen (AID 1259366); note: nearly all actives have a fitted effect of over 50% in size; note: potency is the fitted concentration of half-maximal effect
Method in brief: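 Fluorescence from CellTiter-Fluor reports live cells in this counter screen. NIH/3T3-derived Gli1-Luc reporter cells receive test compounds for 24hr at 37C; reagent goes in at 23hr.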

[15] = qHTS assay to identify small molecule antagonists of the sonic hedgehog signaling (Shh) pathway - cell viability counter screen (AID 1259367); note: nearly all actives have a fitted effect of over 55% in size; note: potency is the fitted concentration of half-maximal effect
Method in brief: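 CellTiter-Fluor signal in conditioned medium-stimulated 3T3 Gli1-Luc cells, 23 hr compound exposure, 37C.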

[16] = A CellTox Green Cytotoxicity Assay to monitor cytotoxicity in HEK293 cells - 16 hour (AID 1224888); note: nearly all actives have a fitted effect of over 35% in size; note: potency is the fitted concentration of half-maximal effect
Method in brief: as §1

[17] = qHTS RealTime-Glo MT Cell Viability Assay in HepG2 cells - 0 hour (AID 1224889); note: nearly all actives have a fitted effect of over 50% in size; note: potency is the fitted concentration of half-maximal effect
Method in brief: as §3

[18] = qHTS assay to identify small molecule HDAC inhibitors - cell viability counter screen (AID 1259365); note: nearly all actives have a fitted effect of over 50% in size; note: potency is the fitted concentration of half-maximal effect
Method in brief: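 To flag cytotoxic hits, 1,500 wild-type HCT-116 cells per well, plated the day before, receive test compounds for 2hr at 37 C before CellTiter-Glo reagent and a luminescence read.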

[19] = target: Androgen receptor (Homo sapiens) (UniProt P10275); test: qHTS assay to identify small molecule antagonists of the androgen receptor (AR) signaling pathway using the MDA cell line in the presence of 0.5 nM R1881 (AID 1259243)
Sequence of Androgen receptor (Homo sapiens) (P10275 whole entry, looked up): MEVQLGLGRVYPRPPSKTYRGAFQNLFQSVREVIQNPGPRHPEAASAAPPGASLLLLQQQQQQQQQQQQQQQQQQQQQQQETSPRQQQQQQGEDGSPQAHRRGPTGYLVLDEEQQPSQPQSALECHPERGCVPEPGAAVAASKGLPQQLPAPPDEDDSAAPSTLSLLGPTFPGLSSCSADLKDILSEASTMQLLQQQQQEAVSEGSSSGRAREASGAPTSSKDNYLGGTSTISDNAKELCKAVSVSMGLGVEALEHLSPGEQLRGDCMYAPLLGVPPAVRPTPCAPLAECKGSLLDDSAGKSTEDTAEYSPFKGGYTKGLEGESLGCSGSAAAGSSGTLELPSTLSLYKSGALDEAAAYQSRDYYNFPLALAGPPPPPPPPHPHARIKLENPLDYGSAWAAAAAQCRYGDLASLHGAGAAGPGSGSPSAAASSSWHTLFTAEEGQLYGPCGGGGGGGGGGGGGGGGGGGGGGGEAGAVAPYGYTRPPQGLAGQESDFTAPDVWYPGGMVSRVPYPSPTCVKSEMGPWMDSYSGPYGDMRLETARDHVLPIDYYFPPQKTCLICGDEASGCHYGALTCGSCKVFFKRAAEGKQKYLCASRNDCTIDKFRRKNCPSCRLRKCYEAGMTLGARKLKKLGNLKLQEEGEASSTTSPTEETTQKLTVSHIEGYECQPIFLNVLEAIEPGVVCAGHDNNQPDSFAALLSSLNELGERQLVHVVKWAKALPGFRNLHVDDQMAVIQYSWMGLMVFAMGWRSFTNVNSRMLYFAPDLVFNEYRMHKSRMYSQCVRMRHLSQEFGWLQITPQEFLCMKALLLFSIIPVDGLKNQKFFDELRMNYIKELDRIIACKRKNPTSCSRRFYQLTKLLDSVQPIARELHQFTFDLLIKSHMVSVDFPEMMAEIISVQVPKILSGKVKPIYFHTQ
Method in brief: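 Antagonist mode quantitative HTS in MDA-kb2 MMTV-luciferase cells, agonist R1881 at 0.5 nM final, 16 hr exposure at 37C and 0% CO2, luminescent detection.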

Structure (SMILES)	Potency [1]	Potency [2]	Potency [3]	Potency [4]	Potency [5]	Potency [6]	Potency [7]	Potency [8]	Potency [9]	Potency [10]	Potency [11]	Potency [12]	Potency [13]	Potency [14]	Potency [15]	Potency [16]	Potency [17]	Potency [18]	Potency [19]	PLD induction [12]
Nc1ncnc2c1ncn2[C@H]1CC[C@@H](CO)O1	inactive	inactive	inactive	inactive	inactive	inactive	inactive	inactive	inactive	inactive	inactive	inactive	inactive	inactive	inactive	–	–	–	–	–
C[C@]1(Cn2ccnn2)[C@H](C(=O)O)N2C(=O)C[C@H]2S1(=O)=O	inactive	inactive	–	inactive	inactive	inactive	inactive	inactive	inactive	inactive	inactive	inactive	inactive	inactive	inactive	inactive	inactive	inactive	–	–
COc1ncnc(NS(=O)(=O)c2ccc(N)cc2)c1OC	inactive	–	–	inactive	inactive	inactive	–	–	inactive	inactive	inactive	inactive	inactive	inactive	inactive	inactive	inactive	inactive	–	–
O=[N+]([O-])c1cc(C2CCCCC2)c(O)c([N+](=O)[O-])c1	inactive	inactive	–	inactive	–	13.8 µM (active)	–	inactive	27.2 µM (active)	15.3 µM (active)	7.67 µM (active)	–	inactive	24.3 µM (active)	24.3 µM (active)	inactive	38.8 µM (active)	–	7.67 µM (active)	–
CN1CCCC(CC2c3ccccc3Sc3ccccc32)C1 (stereo unspecified)	23.9 µM (active)	inactive	21.3 µM (active)	inactive	–	23.9 µM (active)	inactive	–	inactive	–	–	–	inactive	–	–	23.9 µM (active)	–	inactive	–	–
C[C@@H]1CN(CCCn2c3ccccc3c3ccccc32)C[C@H](C)N1	23.9 µM (active)	inactive	23.9 µM (active)	23.9 µM (active)	23.9 µM (active)	23.9 µM (active)	–	–	inactive	–	–	10 µM (active)	inactive	33.5 µM (active)	33.5 µM (active)	21.3 µM (active)	–	inactive	–	–
Cc1cccc(N(C)C(=S)Oc2ccc3c(c2)CCC3)c1	inactive	inactive	inactive	inactive	inactive	inactive	inactive	inactive	inactive	inactive	inactive	–	inactive	inactive	inactive	–	inactive	inactive	–	-4.02% [at 7.66 µM] (inactive)
C[C@@H]1CC(=O)NN=C1c1ccc(NN=C(C#N)C#N)cc1	inactive	inactive	–	inactive	–	inactive	inactive	inactive	21.1 µM (active) and 15 µM (active)	11.9 µM (active)	inactive	inactive	–	13.3 µM (active)	13.3 µM (active)	inactive	–	inactive	21.1 µM (active)	–
C/C=C(/C(=C/C)c1ccc(O)cc1)c1ccc(O)cc1	inactive	inactive	16.9 µM (active)	inactive	inactive	–	inactive	15.1 µM (active)	inactive	inactive	–	inactive	inactive	–	–	inactive	–	inactive	–	–
CN(C(=O)CN(CCO)CC(=O)N(C)C(C)(C)Cc1ccccc1)C(C)(C)Cc1ccccc1	–	inactive	23.9 µM (active)	–	–	19 µM (active)	–	–	inactive	inactive	–	inactive	inactive	–	–	–	–	inactive	–	–
CCCCCCNC(=O)n1cc(F)c(=O)[nH]c1=O	inactive	inactive	inactive	inactive	inactive	inactive	inactive	inactive	inactive	inactive	–	inactive	inactive	–	inactive	–	–	inactive	–	–
COC(=O)CCS	inactive	inactive	inactive	inactive	inactive	inactive	–	inactive	inactive	inactive	inactive	–	inactive	inactive	inactive	inactive	–	inactive	–	–
CC(=O)OCCN(CCOC(C)=O)c1ccc(N=Nc2ccc([N+](=O)[O-])cc2C#N)cc1	inactive	inactive	inactive	inactive	inactive	–	–	inactive	–	54.5 µM (active)	–	–	27.3 µM (active)	48.6 µM (active)	54.5 µM (active)	–	inactive	24.3 µM (active)	–	–
O=C1Cc2ccccc2N1c1c(Cl)cccc1Cl	inactive	inactive	–	inactive	inactive	38.9 µM (active)	–	inactive	inactive	inactive	61.1 µM (active)	–	inactive	inactive	inactive	inactive	inactive	inactive	24.3 µM (active)	–
CC(C)(C)CC(=O)OCC(=O)[C@@]1(O)CC[C@H]2[C@@H]3CCC4=CC(=O)C=C[C@]4(C)[C@H]3[C@@H](O)C[C@@]21C	–	inactive	inactive	inactive	inactive	21.3 µM (active)	–	inactive	inactive	inactive	inactive	–	inactive	–	inactive	inactive	1.34 µM (active)	–	–	–
CCN(CC)CCNC(=O)COc1ccc(OC)cc1	inactive	inactive	inactive	inactive	inactive	inactive	inactive	inactive	inactive	inactive	–	inactive	inactive	inactive	inactive	–	inactive	inactive	–	–
CCCCC(CC)COP(=O)(O)O (stereo unspecified)	–	inactive	inactive	inactive	inactive	–	inactive	inactive	inactive	inactive	inactive	–	inactive	inactive	inactive	–	inactive	inactive	–	–
